High-throughput results (PubChem BioAssay)
Shown is part of a subset that was picked to be rich in hits.
NOMO-1 viab: STK33 inhibitor candidate reducing NOMO-1 cell viability. NOMO-1 AML viability, CellTiter-Glo luminescence, 72 h. inhibition, % (concentration not given with the values). hit rate 7.5% among 37,000. AID 2330; in the data active means inhibition above about 80%; inconclusive means no clear call, values can overlap the other calls
U2OS ROS induce: inducers of reactive oxygen species in cancer cells. ROS induction (% of piperlongumine), % at 10 µM. U2OS ROS induction, H2DCF-DA fluorescence. hit rate 2% among 46,000; in the data active means ROS induction above about 79%, passing the limit was not always enough; inconclusive means no clear call, values can overlap the other calls
A number is an active result; . = inactive; ? = inconclusive; / = no result given.

SMILES | NOMO-1 viab | U2OS ROS induce
CC(C)N(Cc1nc(-c2ccccc2Cl)no1)C(=O)c1ccccc1-c1ccccc1 | . | /
Cc1noc(C)c1NC(=O)N(C)C[C@H]1Oc2ccc(NC(=O)Nc3ccc(F)cc3)cc2C(=O)N([C@H](C)CO)C[C@@H]1C | . | 82
COC(=O)/C=C/S(=O)(=O)c1ccc(NC(C)=O)cc1 | 126 | 121
C[C@H]1CN([C@@H](C)CO)C(=O)Cc2cc(NS(=O)(=O)c3cn(C)cn3)ccc2O[C@H]1CN(C)S(=O)(=O)c1ccccc1 | . | .
C[C@H](CO)N1C[C@H](C)[C@H](CN(C)C(=O)Nc2cccc3ccccc23)Oc2c(NS(=O)(=O)c3cn(C)cn3)cccc2C1=O | . | .
Cc1ccc(N(C(C)C(=O)Nc2cccc(Br)c2)S(C)(=O)=O)cc1C (stereo not drawn) | . | .
CCN1CCN(Cc2c(C)[nH]c3ccc(Cl)cc3c2=O)CC1 | . | .
COC(=O)c1cc(S(=O)(=O)N2CCOCC2)cn1C | / | .
C[C@H]1CN([C@@H](C)CO)C(=O)Cc2cc(NS(=O)(=O)c3ccccc3)ccc2O[C@@H]1CN(C)Cc1ccc(-c2ccccc2)cc1 | 113 | .
Cc1cc(C)nc(Nc2n[nH]c(COc3cccc4cccnc34)n2)n1 | . | /
Cc1nc(C)c(C(=O)C2C(=O)C(=O)N(CCCN3CCOCC3)C2c2ccncc2)s1 (stereo not drawn) | . | .
Cc1ccc(OC(=O)OCSc2nn[nH]n2)cc1 | 119 | .
C[C@@H]1CN([C@H](C)CO)C(=O)c2cc(NC(=O)CCC(F)(F)F)ccc2O[C@@H]1CN(C)CC1CC1 | . | .
C[C@@H]1CN([C@@H](C)CO)C(=O)c2cc(NC(=O)Nc3ccccc3)ccc2O[C@@H]1CN(C)S(C)(=O)=O | . | .
CCc1nnc(NS(=O)(=O)c2ccc(NC(=O)c3ccc(F)cc3)cc2)s1 | . | /
COc1ccc(S(=O)(=O)N(C)C[C@H]2Oc3c(NS(=O)(=O)c4ccccc4)cccc3C(=O)N([C@H](C)CO)C[C@H]2C)cc1 | . | .
COc1ccc(CN(C)C[C@@H]2OCCCC[C@@H](C)Oc3ccc(NS(=O)(=O)c4ccc(OC)cc4)cc3C(=O)N([C@H](C)CO)C[C@@H]2C)cc1 | . | 172.1
C[C@@H]1CN([C@H](C)CO)C(=O)c2cc(NC(=O)C3CCCCC3)ccc2O[C@@H]1CN(C)Cc1ccc(C(=O)Nc2ccccc2N)cc1 | ? | .
Cc1noc(C)c1NC(=O)Nc1ccc2c(c1)CC(=O)N([C@H](C)CO)C[C@@H](C)[C@@H](CN(C)Cc1ccc(-c3ccccc3)cc1)O2 | . | .
C[C@H]1CN([C@@H](C)CO)C(=O)c2cc(NC(=O)C3CC3)ccc2O[C@@H]1CN(C)Cc1ccc(-c2ccccc2)cc1 | . | .
CC(=O)OCC1(C)CC2[C@]3(CO[C@@]24CCC2[C@@]5(C)CC[C@H](O[C@@H]6OC[C@@H](O)[C@H](O)[C@H]6O)[C@@](C)(CO)C5CC[C@@]2(C)[C@]4(C)C[C@H]3O)[C@@H](O)C1 (stereo partly drawn) | 123 | .
Cc1ccc(C(C)C)c(OC(=O)CS(=O)c2ccc(C(F)(F)F)cc2[N+](=O)[O-])c1 (stereo not drawn) | 129.6 | ?
C[C@@H]1CCCCO[C@H](CN(C)C(=O)Nc2ccc(F)cc2)[C@@H](C)CN([C@H](C)CO)C(=O)c2cc(NS(=O)(=O)c3ccc(F)cc3)ccc2O1 | . | .
CCOC(=O)c1ccc2nc(C(F)(F)F)nc(NCCCc3ccccc3)c2c1 | . | .
COc1ccccc1C(=O)N(Cc1nnc2c3ccccc3c(C)nn12)c1ccccc1 | . | /
SMILES | NOMO-1 viab | U2OS ROS induce
C[C@H](CO)N1C[C@H](C)[C@H](CN(C)Cc2ccncc2)Oc2c(NC(=O)c3nc4ccccc4s3)cccc2C1=O | 88.5 | .
O=C(CC1(O)C(=O)N(Cc2ccccc2)c2ccc(Br)cc21)c1ccccc1[N+](=O)[O-] (stereo not drawn) | 99.5 | .
C[C@H]1CN([C@@H](C)CO)C(=O)c2cc(NC(=O)C3CC3)ccc2O[C@H]1CN(C)Cc1ccc(C(=O)Nc2ccccc2N)cc1 | 105.7 | .
Cc1cccc(C2Sc3ccccc3N=C3c4ccccc4C(=O)C32)c1 (stereo not drawn) | 104 | 106
C[C@H]1CN([C@@H](C)CO)C(=O)Cc2cc(NC(=O)NC3CCCCC3)ccc2O[C@H]1CN(C)C | . | .
Cc1ccc(-c2csc3ncnc(SCC(=O)Nc4ccccc4C(C)C)c23)cc1 | . | .
CCCCC(=O)O[C@H]1CCC2C3CCc4cc(O)ccc4C3CC[C@@]21C (stereo partly drawn) | . | .
Cc1cc(C)nc(Nc2ncc(O)n2-c2ccc(Cl)c(Cl)c2)n1 | . | .
C[C@@H]1CN([C@H](C)CO)C(=O)Cc2cc(NC(=O)C3CC3)ccc2O[C@@H]1CN(C)C(=O)Nc1ccc2c(c1)OCO2 | . | .
C[C@@H]1CN([C@H](C)CO)C(=O)Cc2cc(NC(=O)Nc3ccc(C(F)(F)F)cc3)ccc2O[C@@H]1CN(C)S(=O)(=O)c1ccc(F)cc1 | 90 | .
Cc1ccc(S(=O)(=O)N(C)C[C@H]2Oc3ccc(NC(=O)Cn4cnnn4)cc3CC(=O)N([C@@H](C)CO)C[C@@H]2C)cc1 | . | .
C[C@H]1CC[C@@H]2[C@@H](C(=O)c3c(O)c([C@]4(O)CC[C@@H](O)[C@H]5O[C@H]54)cn(O)c3=O)[C@@H](C)C=C[C@H]2C1 | 120 | .
c1ccc(CN2CCOCCN(Cc3ccccc3)CCOCC2)cc1 | 87 | .
C[C@@H]1CN([C@@H](C)CO)C(=O)c2cccc(NC(=O)Nc3ccc(C(F)(F)F)cc3)c2O[C@@H]1CN(C)Cc1ccc(Cl)c(Cl)c1 | ? | .
C[C@@H]1CCCCO[C@H](CN(C)Cc2ccc(C(=O)O)cc2)[C@@H](C)CN([C@H](C)CO)C(=O)c2cc(NC(=O)Cc3ccccc3)ccc2O1 | . | .
C(=N\C(/N=C/c1ccccc1)c1ccccc1)/c1ccccc1 | . | .
COc1ccc(S(=O)(=O)Nc2ccc3c(c2)C(=O)N([C@H](C)CO)C[C@H](C)[C@@H](CN(C)Cc2ccc(C(=O)O)cc2)OCCCC[C@@H](C)O3)cc1 | . | .
Cc1ccc(S(=O)(=O)N(C)C[C@@H]2Oc3ccc(NC(=O)Nc4ccc(F)cc4)cc3C(=O)N([C@@H](C)CO)C[C@H]2C)cc1 | . | .
C[C@@H]1CN([C@@H](C)CO)C(=O)c2cccc(NC(=O)Nc3ccc(C(F)(F)F)cc3)c2O[C@@H]1CN(C)Cc1ccc(C(=O)Nc2ccccc2N)cc1 | 128 | .
CC/C=C/c1ccc(C)cc1CCCCCC(=O)O | . | .
COc1ccc(NC(=O)c2ccc(-c3ccc(-c4noc(C)n4)cc3C)cc2)cc1OCCN(C)C | 115.4 | .
CC(C)NC(=O)N(C)C[C@H]1Oc2c(NC(=O)c3ccncc3)cccc2C(=O)N([C@H](C)CO)C[C@H]1C | . | .
C[C@H]1CN([C@@H](C)CO)C(=O)Cc2cc(NC(=O)Nc3ccc(C(F)(F)F)cc3)ccc2O[C@H]1CN(C)S(=O)(=O)c1ccc(Cl)cc1 | 115 | .
C[C@H](CO)N1C[C@H](C)[C@@H](CN(C)Cc2ccc(C(=O)Nc3ccccc3N)cc2)Oc2c(NS(=O)(=O)c3ccccc3)cccc2C1=O | . | .
